# Experimental data published in PubChem BioAssay AID1008 (NMMLSC, 2008).
# The whole screen tested about 190,000 compounds, of which about 240 (0.13%) were called active. What follows is part of a selection rich in actives, with near analogues and random picks from the rest. Values without a mark were called inactive. No stated cut-off is given here; in the data, active means inhibition above about 40%.
# Molecular target: Bcl-2-related protein A1 (Homo sapiens) (UniProt Q16548)
# Assay: Bfl-1/Bim complex disruptors – biochemical, multiplexed, bead-based flow cytometry, primary screen (AID 1008);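 further: 0% = wells without compound plus tracer and 100% = blocker peptide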
# Settings: Bim-Bfl-1 binding inhibition, at 10 µM, active compounds read high
# Bcl-2-related protein A1 (Homo sapiens), sequence (Q16548 whole entry, looked up): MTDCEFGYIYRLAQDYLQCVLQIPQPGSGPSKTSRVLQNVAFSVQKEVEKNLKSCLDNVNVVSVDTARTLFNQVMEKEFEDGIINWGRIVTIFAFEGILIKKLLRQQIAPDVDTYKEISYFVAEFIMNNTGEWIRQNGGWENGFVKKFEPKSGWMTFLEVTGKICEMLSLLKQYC
row,Compound,inhibition
1,Cc1cc(OC(=O)c2ccccc2)c([N+](=O)[O-])c(=O)[nH]1,-5%
2,CCOC(=O)c1ccccc1NC(=O)CSc1nc2ccccc2c(=O)[nH]1,-3%
3,c1ccc(-c2cc3c(NCC4COc5ccccc5O4)ncnc3s2)cc1 (configuration not stated),-5%
4,Nc1nc(SCc2ccc([N+](=O)[O-])cc2)c2ncn(C3OC(CO)C(O)C3O)c2n1 (configuration not stated),-10%
5,CSCC(NS(=O)(=O)c1ccc(C)cc1)C(=O)O (configuration not stated),-9%
6,CCOC(=O)/C(C#N)=C/c1cn(CCC(=O)O)nc1-c1ccc(Br)cc1,-9%
7,Cc1ccc(N(C(=O)c2ccc(CN3CCOCC3)o2)C(C(=O)NCCC(C)C)c2cccs2)c(C)c1 (configuration not stated),-7%
8,CCc1ccc(NC2Nc3cc(C)nn3S2)cc1 (configuration not stated),-1%
9,Cc1ccc(C2=N/C(=C\c3ccc(OS(=O)(=O)c4ccc(C)cc4)cc3)C(=O)O2)cc1,-2%
10,O=C1N/C(=C/c2cccn2-c2ccccc2)C(=O)N1c1cccc(Cl)c1,-2%
11,O=C(/C=C/c1ccc(Cl)cc1)Nc1ccc(Br)cn1,-6%
12,COc1ccc(-c2ccc(CCC(=O)O)n2-c2ccc(O)cc2)cc1,5%
13,Cc1ccc(O)c(-c2cc(C(=O)Nc3c(C)n(C)n(-c4ccccc4)c3=O)[nH]n2)c1,-2%
14,C=CCNc1nc(Nc2ccc(Cl)cc2)nc(OC)n1,-6%
15,CC1CCCN(S(=O)(=O)c2ccc(N(C(=O)c3cnccn3)C(C(=O)NC3CCCCC3)c3cccs3)cc2)C1 (configuration not stated),-2%
16,Cc1cc(CNCc2c(C(=O)N(C)Cc3ccccc3)nc3ccccn23)nn1C,-6%
17,C=CCc1ccccc1OCC(=O)N/N=C/c1ccccc1OCC,-1%
18,CN(C)S(=O)(=O)N1CCN(c2ccc([N+](=O)[O-])cc2)CC1,0%
19,Cc1cc([N+](=O)[O-])ccc1NC1CCCC1,-7%
20,C=CCN(CC=C)C(=O)COC(=O)c1n[nH]c2ccccc12,-7%
21,COc1ccc(C(=O)CSc2nnnn2C)c(OC)c1,-5%
22,CC1CCN(C2=NC(=O)/C(=C/c3cn[nH]c3-c3ccccc3)S2)CC1,-13%
23,CCOC(=O)c1cnc2[nH]c3ccccc3n2c1=O,-8%
24,Cc1cc(C(=O)NNC(=O)c2cccc(S(=O)(=O)N3CCOCC3)c2)c2ccccc2n1,-6%
25,CC(C)Cn1c(N)c(C(=O)COC(=O)CN2C(=O)C3CC=CCC3C2=O)c(=O)n(C)c1=O (configuration not stated),-8%

row,Compound,inhibition
1,Cn1nnnc1SCC(=O)NNC(=O)c1ccc(Br)cc1,-10%
2,CC(=O)Nc1ccc(NC(=O)COc2ccc(S(=O)(=O)NC(C)c3ccccc3)cc2)cc1 (configuration not stated),-5%
3,CC1CCCCC1NC(=O)CO/N=C/c1ccc(OC(F)F)cc1 (configuration not stated),-7%
4,CCCCN=C1C([N+](=O)[O-])=CC=C2C1=NC1(CCCCC1)N2O,0%
5,N#C/C(=C(\O)C(F)(F)F)c1nnc2n1CCCCC2,-5%
6,CCOC(=O)C1(Cc2cccc(OC)c2)CCCN(S(=O)(=O)c2cccnc2)C1 (configuration not stated),-2%
7,CC(=O)Nc1cccc(/C(C)=N/NC(=O)c2c(-c3ccccc3Cl)noc2C)c1,0%
8,CCOC(=O)C1(CC2CCCCO2)CCN(Cc2nc(-c3cccs3)oc2C)CC1 (configuration not stated),-5%
9,Cc1ccc(/C=N/NC(=O)CNC(=O)COc2ccccc2)o1,-12%
10,CN1CCN(c2nc(Nc3ccc(O)cc3)nc3ccccc23)CC1,-5%
11,OC1CCCN(c2ncnc3c2nnn3Cc2c(F)cccc2Cl)C1 (configuration not stated),4%
12,CN(C(=O)CSc1nnc(Nc2ccccc2)s1)C1CCS(=O)(=O)C1 (configuration not stated),-5%
13,COc1cc(C(=O)NNC(=O)c2ccc(S(=O)(=O)N3CCCCC3)cc2)cc(OC)c1OC,7%
14,CCCCNC(=S)N/N=C1\CCCCc2ccccc21,0%
15,O=C(NCc1ccccn1)c1cc(-c2ccccc2Cl)on1,0%
16,CCc1ccc(C2C(C#N)=C(N)N(N(C)C)C3=C2C(=O)CCC3)s1 (configuration not stated),0%
17,CCOc1ccc(C(CC(=O)O)n2cnnn2)cc1OC (configuration not stated),-4%
18,O=C(CCC(=O)Nc1ccccc1)N/N=C/c1ccccc1F,-4%
19,Cc1c(NC(=O)/C=C/C(=O)O)cccc1[N+](=O)[O-],-15%
20,O=C(CSc1ncnc2scc(-c3ccccc3)c12)NCc1ccc2c(c1)OCO2,0%
21,O=C(Cc1ccc(F)cc1)N/N=C/c1ccc2c(c1)OCO2,-2%
22,Cn1c(=O)c2c(ncn2CC(=O)N/N=C/c2cn[nH]c2-c2ccc(F)cc2)n(C)c1=O,-3%
23,O=C(CCN1C(=O)c2ccncc2C1=O)Nc1cc(F)ccc1F,-8%
24,Cc1cc(Cl)c(S(=O)(=O)NCC2CCCO2)cc1OCC(N)=O (configuration not stated),48% (active)
25,CCc1ccccc1NC(=O)CN(c1ccc(OC)cc1OC)S(=O)(=O)c1ccccc1[N+](=O)[O-],-12%

row,Compound,inhibition
1,CN1CCN(NC(=O)c2ccc(S(=O)(=O)N3CCCCCC3)cc2)CC1,-2%
2,O=C(O)CC(Cc1ccccc1)C(=O)Nc1ccc([N+](=O)[O-])cc1 (configuration not stated),-14%
3,O=C(O)c1cccc(N2C(=O)Nc3ccccc3N2O)c1,0%
4,Cc1ccc(/C=C/C(=O)Nc2ccc([N+](=O)[O-])c(NC(=O)/C=C/c3ccc(C)o3)c2)o1,40% (active)
5,CCOC(=O)CNC(=O)/C(=C\c1ccc(F)cc1)NC(=O)c1ccccc1,-7%
6,O=C(Nc1cccnc1)c1ccc(Cl)cc1[N+](=O)[O-],-1%
7,Nc1nc(CC(=O)CSc2ccc(Cl)cc2)nc(Nc2ccc(F)cc2)n1,-12%
8,Cc1cc(NC(=O)CSc2nnc(Nc3ccccc3F)s2)no1,-8%
9,Cc1cc(Cl)c(S(=O)(=O)Nc2ccc3c(c2)OCCO3)cc1OCC(N)=O,-2%
10,Cc1ccc(-c2csc(NC(=O)Cn3[nH]c(=O)c4ccccc4c3=O)n2)cc1,-4%
11,C/C(=C\c1ccco1)C1Nc2cccc3cccc(c23)N1,45% (active)
12,O=C(NNC(=O)C1C2CCC(C2)C1C(=O)O)c1ccc(Cl)cc1 (configuration not stated),-8%
13,CN1CCN(S(=O)(=O)c2cccc(C(=O)N3CCc4ccccc43)c2)CC1,1%
14,Cc1cccc(C)c1N1CCN(S(=O)(=O)N2CCCCC2)CC1,-3%
15,Cc1ccc(C2CCN(C(=S)Nc3cccc(Cl)c3)C2)cc1 (configuration not stated),-4%
16,CCOC(=O)c1cc2c(nc1NC(=S)Nc1ccccc1)CC(C)(CC)OC2 (configuration not stated),-11%
17,CCO[C@H]1OC(C(=O)N2CCCCCCC2)=C[C@@H](c2ccc(C(F)(F)F)cc2)[C@@H]1CCCO,-7%
18,Cc1n[nH]c(=O)n1-c1ccc(C(C)C)cc1,-5%
19,O=[N+]([O-])c1c(NCCO)cc(Sc2nc3ccccc3s2)c2nonc12,56% (active)
20,Cc1c(C(=O)c2cccc([N+](=O)[O-])c2)c2ccccn2c1CCC#N,-8%
21,CCOC(=O)N1CCC(NC(=O)C(NS(=O)(=O)c2ccc3c(c2)CCN3C(=O)CC)C(C)C)CC1 (configuration not stated),-4%
22,COCCNC(=O)Nc1ccc2nc(-c3ccco3)c(-c3ccco3)nc2c1,48% (active)
23,Fc1ccc(COc2cccc(-c3n[nH]c(=S)o3)c2)cc1,5%
24,CN(CCN1CCOCC1)Cc1nc(-c2ccc3c(c2)OCO3)no1,-5%
25,COc1ccc(NC(=O)Nc2ccc3nsnc3c2)cc1,-1%

row,Compound,inhibition
1,CCn1c(=S)[nH]c2sc3c(c2c1=O)CCCCC3,3%
2,CSCCC(NC(=O)c1cc([N+](=O)[O-])cc([N+](=O)[O-])c1)c1nc2ccccc2[nH]1 (configuration not stated),-16%
3,COc1ccc(N(C)S(=O)(=O)c2cccc3nsnc23)cc1,-6%
4,Cc1ccc(NC(=S)N(CCN2CCCCC2)Cc2ccco2)cc1C,-3%
5,C=CCn1c2ccccc2c2nnc(SCc3[nH]c(=O)[nH]c3C(=O)CCCCC(=O)OCC)nc21,16%
6,Cc1ccc(NC(=O)c2ccn(C(=O)Nc3ccccc3)n2)c(C)c1,-2%
7,CCN(CCn1cccn1)Cc1nc(-c2ccc(C(=O)OC)cc2)no1,-5%
8,Cc1cc(/C=N/NC(N)=O)c(C)n1C1CCCCC1,16%
9,CN(c1ccc2nc3ccccc3c(=O)n2n1)C1CCCCC1,-3%
10,COc1cccc(CNC(=O)CCN2C(=S)NC(C)(C)CC2C)c1 (configuration not stated),-5%
11,CCCCNS(=O)(=O)c1ccc2nc(SCC(=O)Nc3cc(C)cc(C)c3)[nH]c2c1,-1%
12,C/C(=N/NS(=O)(=O)c1ccccc1)c1ccc(NC(=O)C(F)(F)F)cc1,-2%
13,CC(=O)c1ccc(N2CCN(C(=O)c3ccc4nc[nH]c4c3)CC2)cc1,0%
14,O=c1[nH]c2ccccc2n2c(-c3ccccc3)nnc12,54% (active)
15,COc1cccc(C(O)Cc2nc3ccccc3n2C)c1OC (configuration not stated),-3%
16,O=[N+]([O-])c1cccc(-c2nnc3c4ccccc4c4ccccc4n23)c1,-7%
17,COc1cc2sc(C)nc2cc1C,2%
18,CNC(=S)N1CCC(NC(=O)C(Cc2ccc(F)cc2)NC(C)=O)CC1 (configuration not stated),-2%
19,COc1cc(OC)cc(-c2nnc(N(C)C(=O)c3ccncc3)s2)c1,-10%
20,CCCOC(=O)c1c(NC(=O)c2cnn3c2NC(c2ccccc2)CC3C(F)(F)F)sc2c1CCCC2 (configuration not stated),-18%
21,CCN(C(=O)CN1CCN(Cc2ccccc2)CC1)c1c(N)n(Cc2ccccc2)c(=O)[nH]c1=O,-3%
22,Cc1nn(-c2ccccc2)c(NC(=O)c2cccs2)c(-c2ccc(Cl)cc2)c1=O,-7%
